# Measurements taken from PubChem BioAssay (EPA / NIEHS).
# Records with an inconclusive call do not appear. Activity calls are given as the source filed them. Rule for the calls: active = hit-call score of the fitted dose curve at least 0.9, where 1 is the maximum; inconclusive = response in the unintended direction; inactive = score below 0.9.
# Columns and labels:
# [1] = molecular target: human Neurokinin, NK2 Receptor, TACR2 (gene 6865) (UniProt P21452); experiment: NVS_GPCR_hNK2: NovaScreen (NVS) G Protein-Coupled Receptor Assay for human Neurokinin, NK2 Receptor (AID 2283278);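 note: actives reduce bound radioligand signal relative to DMSO baseline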
# Chain of human Neurokinin, NK2 Receptor, TACR2 (gene 6865) (P21452 whole entry, looked up): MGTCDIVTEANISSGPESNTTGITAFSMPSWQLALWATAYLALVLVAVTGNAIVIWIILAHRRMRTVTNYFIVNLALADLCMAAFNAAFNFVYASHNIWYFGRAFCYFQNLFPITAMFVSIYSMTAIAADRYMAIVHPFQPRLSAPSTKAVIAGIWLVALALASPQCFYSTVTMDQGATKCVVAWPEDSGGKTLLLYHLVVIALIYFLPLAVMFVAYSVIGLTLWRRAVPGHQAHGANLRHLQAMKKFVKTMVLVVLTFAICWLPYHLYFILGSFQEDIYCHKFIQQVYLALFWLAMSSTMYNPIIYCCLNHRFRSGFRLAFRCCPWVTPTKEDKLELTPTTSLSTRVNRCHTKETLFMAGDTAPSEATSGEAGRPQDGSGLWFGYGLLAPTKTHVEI
# How it was run: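 Radioligand binding on membranes from CHO cells expressing receptor, filter-based scintillation read 4 h after dosing. Initial duplicate screen at 25 uM, actives in concentration series; loss of signal versus DMSO.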
# [2] = tested on: 5-hydroxytryptamine receptor 2C (pig); experiment: NVS_GPCR_p5HT2C: NovaScreen (NVS) G Protein-Coupled Receptor Assay for pig Serotonin, 5-Hydroxytryptamine Receptor 2C (5HT2C) (AID 2283288)
# How it was run: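 Pig choroid plexus membranes; radioligand competitive binding, filter-based scintillation counting, read 1 h after dosing. Primary screen in duplicate at 25 uM; actives then run as concentration series; loss of signal versus DMSO baseline.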
# [3] = molecular target: human Opioid Receptor Mu (Opiate Mu), OPRM1 (gene 4988) (UniProt P35372); experiment: NVS_GPCR_hOpiate_mu: NovaScreen (NVS) G Protein-Coupled Receptor Assay for human Opioid Receptor Mu (Opiate Mu) (AID 2283290);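 note: hits lower bound tracer signal versus DMSO meaning displacement of the ligand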
# Chain of human Opioid Receptor Mu (Opiate Mu), OPRM1 (gene 4988) (P35372 whole entry, looked up): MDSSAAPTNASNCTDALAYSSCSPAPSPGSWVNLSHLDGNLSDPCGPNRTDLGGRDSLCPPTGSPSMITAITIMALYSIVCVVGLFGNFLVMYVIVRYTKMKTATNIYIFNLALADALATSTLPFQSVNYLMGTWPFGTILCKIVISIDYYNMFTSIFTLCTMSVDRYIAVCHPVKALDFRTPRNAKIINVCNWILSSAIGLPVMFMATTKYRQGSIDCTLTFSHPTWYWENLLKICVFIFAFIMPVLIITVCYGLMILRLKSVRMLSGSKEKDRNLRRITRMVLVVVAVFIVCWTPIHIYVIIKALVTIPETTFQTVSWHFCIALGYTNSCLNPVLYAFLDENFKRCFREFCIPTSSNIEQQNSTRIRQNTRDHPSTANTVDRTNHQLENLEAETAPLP
# How it was run: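 Radioligand displacement binding on membranes from CHO cells expressing the receptor, 2.5 h after dosing, filter-based scintillation counting; loss of signal vs DMSO baseline. Screened in duplicate at 25 uM, actives then run in concentration series.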
# [4] = molecular target: rat Serotonin, 5-Hydroxytryptamine Receptor (5HT), Non-Selective Binding, Htr1a (gene 24473) (UniProt P19327); experiment: NVS_GPCR_r5HT_NonSelective: NovaScreen (NVS) G Protein-Coupled Receptor Assay for rat Serotonin, 5-Hydroxytryptamine Receptor (5HT), Non-Selective Binding (AID 2283295)
# Chain of rat Serotonin, 5-Hydroxytryptamine Receptor (5HT), Non-Selective Binding, Htr1a (gene 24473) (P19327 whole entry, looked up): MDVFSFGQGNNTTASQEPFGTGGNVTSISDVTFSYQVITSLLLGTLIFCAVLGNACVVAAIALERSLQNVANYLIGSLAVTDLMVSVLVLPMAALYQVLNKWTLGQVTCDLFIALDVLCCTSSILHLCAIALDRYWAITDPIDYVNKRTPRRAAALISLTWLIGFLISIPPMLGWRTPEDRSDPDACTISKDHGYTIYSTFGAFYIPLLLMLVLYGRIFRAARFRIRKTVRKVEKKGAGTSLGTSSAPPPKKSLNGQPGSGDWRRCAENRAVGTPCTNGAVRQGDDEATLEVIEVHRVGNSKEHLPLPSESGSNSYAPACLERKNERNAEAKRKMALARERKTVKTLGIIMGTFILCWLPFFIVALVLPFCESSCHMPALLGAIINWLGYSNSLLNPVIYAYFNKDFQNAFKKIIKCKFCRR
# How it was run: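 Radioligand displacement on rat cortical membranes, 1 h incubation, filter-based scintillation counting. Primary duplicates at 25 uM, actives retested in concentration series; loss of signal fitted against DMSO as baseline.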
# [5] = molecular target: human Thromboxane A2 Receptor (TXA2), TBXA2R (gene 6915) (UniProt P21731); experiment: NVS_GPCR_hTXA2: NovaScreen (NVS) G Protein-Coupled Receptor Assay for human Thromboxane A2 Receptor (TXA2) (AID 2283282);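 note: actives reduce bound radioligand signal relative to DMSO baseline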
# Chain of human Thromboxane A2 Receptor (TXA2), TBXA2R (gene 6915) (P21731 whole entry, looked up): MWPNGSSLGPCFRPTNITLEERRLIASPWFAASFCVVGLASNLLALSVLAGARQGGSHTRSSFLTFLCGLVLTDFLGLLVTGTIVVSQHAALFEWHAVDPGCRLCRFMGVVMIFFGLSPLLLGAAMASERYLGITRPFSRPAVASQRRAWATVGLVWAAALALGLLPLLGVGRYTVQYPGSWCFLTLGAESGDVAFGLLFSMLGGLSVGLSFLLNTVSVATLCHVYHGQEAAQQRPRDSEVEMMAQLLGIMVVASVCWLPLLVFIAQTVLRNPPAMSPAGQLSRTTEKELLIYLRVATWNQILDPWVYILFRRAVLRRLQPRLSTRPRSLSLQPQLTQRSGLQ
# How it was run: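 Human platelet-derived receptor preparation incubated with test chemical and radiolabelled ligand for 1 hour, cell-free. Bound label was separated by filtration and counted; displacement relative to DMSO controls gave activity, screened at 25 uM, then titrated.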
# [6] = molecular target: human Opioid Receptor Delta 1 (Opiate D1), OPRD1 (gene 4985) (UniProt P41143); experiment: NVS_GPCR_hOpiate_D1: NovaScreen (NVS) G Protein-Coupled Receptor Assay for human Opioid Receptor Delta 1 (Opiate D1) (AID 2283280)
# Chain of human Opioid Receptor Delta 1 (Opiate D1), OPRD1 (gene 4985) (P41143 whole entry, looked up): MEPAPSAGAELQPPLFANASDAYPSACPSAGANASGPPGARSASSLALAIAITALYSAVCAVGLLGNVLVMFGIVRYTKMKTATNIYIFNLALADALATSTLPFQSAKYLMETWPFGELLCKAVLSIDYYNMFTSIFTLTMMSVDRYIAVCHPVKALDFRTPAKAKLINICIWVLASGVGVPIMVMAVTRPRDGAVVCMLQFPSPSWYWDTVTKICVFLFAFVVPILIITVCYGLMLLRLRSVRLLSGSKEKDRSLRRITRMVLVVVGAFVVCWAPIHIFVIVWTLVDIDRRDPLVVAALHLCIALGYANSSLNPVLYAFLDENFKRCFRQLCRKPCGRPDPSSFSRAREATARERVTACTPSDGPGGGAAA
# How it was run: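 Radioligand displacement on membranes from CHO cells expressing the receptor, read by filter scintillation counting 1 h after dosing. Duplicate single-point screen at 25 uM, then concentration series for actives; loss of signal versus DMSO.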
# [7] = molecular target: rat Adrenergic Receptor, Alpha 2 (Adra2), Non-selective Binding, Adra2a (gene 25083) (UniProt P22909); experiment: NVS_GPCR_rAdra2_NonSelective: NovaScreen (NVS) G Protein-Coupled Receptor Assay for rat Adrenergic Receptor, Alpha 2 (Adra2), Non-selective Binding (AID 2283299)
# How it was run: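 Rat cortical membranes, radioligand competitive displacement read by filter-based scintillation counting 1.25 hours after dosing. Primary screen in duplicate at 25 uM; actives followed up in concentration series.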
# [8] = molecular target: rat Adrenergic, Alpha 1, Non-selective Receptor (Adra1), Adra1a (gene 29412) (UniProt P43140); experiment: NVS_GPCR_rAdra1_NonSelective: NovaScreen (NVS) G Protein-Coupled Receptor Assay for rat Adrenergic, Alpha 1, Non-selective Receptor (Adra1) (AID 2283289)
# Chain of rat Adrenergic, Alpha 1, Non-selective Receptor (Adra1), Adra1a (gene 29412) (P43140 whole entry, looked up): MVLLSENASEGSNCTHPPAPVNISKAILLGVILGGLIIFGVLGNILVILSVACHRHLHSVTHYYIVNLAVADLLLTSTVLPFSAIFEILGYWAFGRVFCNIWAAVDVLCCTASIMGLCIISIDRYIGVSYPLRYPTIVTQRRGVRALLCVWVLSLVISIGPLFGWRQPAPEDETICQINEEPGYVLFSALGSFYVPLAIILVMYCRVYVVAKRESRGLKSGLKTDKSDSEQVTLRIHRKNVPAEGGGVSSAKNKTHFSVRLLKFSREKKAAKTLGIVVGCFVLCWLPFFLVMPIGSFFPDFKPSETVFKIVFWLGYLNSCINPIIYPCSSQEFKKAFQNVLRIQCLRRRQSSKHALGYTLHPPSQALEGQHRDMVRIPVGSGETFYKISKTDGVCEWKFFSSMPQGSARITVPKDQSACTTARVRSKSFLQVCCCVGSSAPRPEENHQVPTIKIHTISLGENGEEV
# How it was run: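 Rat forebrain membranes; radioligand displacement read by filter-based scintillation counting 1 h after dosing. Primary screen in duplicate at 25 uM; hits (e.g. ≥30% inhibition) rerun as concentration–response to 50 uM max. Fitted versus DMSO.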
# [9] = molecular target: human Orphanin, Opioid Related Nociceptin Receptor 1 (ORL1), OPRL1 (gene 4987) (UniProt P41146); experiment: NVS_GPCR_hORL1: NovaScreen (NVS) G Protein-Coupled Receptor Assay for human Orphanin, Opioid Related Nociceptin Receptor 1 (ORL1) (AID 2283283)
# Chain of human Orphanin, Opioid Related Nociceptin Receptor 1 (ORL1), OPRL1 (gene 4987) (P41146 whole entry, looked up): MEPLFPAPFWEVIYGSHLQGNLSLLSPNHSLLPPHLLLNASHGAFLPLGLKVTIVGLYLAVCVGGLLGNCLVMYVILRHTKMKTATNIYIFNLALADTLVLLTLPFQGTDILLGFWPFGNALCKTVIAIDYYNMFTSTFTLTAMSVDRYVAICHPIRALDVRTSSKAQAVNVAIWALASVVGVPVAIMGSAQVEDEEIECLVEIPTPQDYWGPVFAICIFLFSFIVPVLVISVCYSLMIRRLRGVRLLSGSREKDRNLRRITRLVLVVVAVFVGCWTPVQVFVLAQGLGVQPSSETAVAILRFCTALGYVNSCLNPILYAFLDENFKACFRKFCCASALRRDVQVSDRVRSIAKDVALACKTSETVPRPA
# How it was run: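 Filter-based radioligand displacement with receptor extracted from HEK293 cells, read 1 hour after dosing by scintillation counting. Duplicate single-point screen at 25 uM; qualifying chemicals then run in concentration-response to 50 uM, analysed relative to DMSO.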
# [10] = molecular target: rat Serotonin, 5-Hydroxytryptamine Receptor 1 (5HT1), Non-Selective Binding, Htr1a (gene 24473) (UniProt P19327); experiment: NVS_GPCR_r5HT1_NonSelective: NovaScreen (NVS) G Protein-Coupled Receptor Assay for rat Serotonin, 5-Hydroxytryptamine Receptor 1 (5HT1), Non-Selective Binding (AID 2283286)
# Chain of rat Serotonin, 5-Hydroxytryptamine Receptor 1 (5HT1), Non-Selective Binding, Htr1a (gene 24473) (P19327 whole entry, looked up): as the sequence (P19327 whole entry, looked up) above
# How it was run: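 Rat cortical membranes, radioligand displacement, 1 h incubation, read by filter scintillation. Primary screen in duplicate at 25 uM. Hits (e.g. ≥30% inhibition) went to concentration-response up to 50 uM, fitted as loss of binding versus DMSO.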
# [11] = molecular target: mouse Cholecystokinin, CCK1 Receptor (CCKA), Cckar (gene 12425) (UniProt O08786); experiment: NVS_GPCR_mCCKAPeripheral: NovaScreen (NVS) G Protein-Coupled Receptor Assay for mouse Cholecystokinin, CCK1 Receptor (CCKA) (AID 2283285)
# Chain of mouse Cholecystokinin, CCK1 Receptor (CCKA), Cckar (gene 12425) (O08786 whole entry, looked up): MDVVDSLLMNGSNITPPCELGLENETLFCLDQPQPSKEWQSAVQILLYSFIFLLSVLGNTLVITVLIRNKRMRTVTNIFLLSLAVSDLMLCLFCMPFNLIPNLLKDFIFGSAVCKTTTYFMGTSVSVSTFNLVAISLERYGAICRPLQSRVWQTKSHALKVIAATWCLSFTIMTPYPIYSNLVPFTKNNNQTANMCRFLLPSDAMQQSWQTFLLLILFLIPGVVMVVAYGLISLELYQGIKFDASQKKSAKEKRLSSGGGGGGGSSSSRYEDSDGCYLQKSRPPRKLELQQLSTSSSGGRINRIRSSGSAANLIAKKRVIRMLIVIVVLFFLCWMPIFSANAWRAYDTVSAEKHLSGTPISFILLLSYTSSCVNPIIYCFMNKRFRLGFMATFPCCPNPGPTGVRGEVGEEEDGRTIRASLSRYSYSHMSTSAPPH
# How it was run: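 Radioligand competitive displacement on mouse pancreatic membranes, 2 h incubation; filter-based scintillation counting, loss of signal versus DMSO. Single-concentration screen at 25 uM in duplicate, actives retested in concentration-response up to 50 uM.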
# [12] = tested on: rabbit Platelet Activating Factor Receptor (PAF), gene 100354046; experiment: NVS_GPCR_rabPAF: NovaScreen (NVS) G Protein-Coupled Receptor Assay for rabbit Platelet Activating Factor Receptor (PAF) (AID 2283287)
# How it was run: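 Rabbit platelet membrane preparation; radioligand displacement read by filter-based scintillation counting 1 h after dosing, loss of signal versus DMSO. Primary screen in duplicate at 25 uM, actives followed up in concentration series.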
# [13] = molecular target: guinea pig Serotonin, 5-Hydroxytryptamine Receptor 4 (5HT4), HTR4 (gene 100135548) (UniProt O70528); experiment: NVS_GPCR_g5HT4: NovaScreen (NVS) G Protein-Coupled Receptor Assay for guinea pig Serotonin, 5-Hydroxytryptamine Receptor 4 (5HT4) (AID 2283294)
# Chain of guinea pig Serotonin, 5-Hydroxytryptamine Receptor 4 (5HT4), HTR4 (gene 100135548) (O70528 whole entry, looked up): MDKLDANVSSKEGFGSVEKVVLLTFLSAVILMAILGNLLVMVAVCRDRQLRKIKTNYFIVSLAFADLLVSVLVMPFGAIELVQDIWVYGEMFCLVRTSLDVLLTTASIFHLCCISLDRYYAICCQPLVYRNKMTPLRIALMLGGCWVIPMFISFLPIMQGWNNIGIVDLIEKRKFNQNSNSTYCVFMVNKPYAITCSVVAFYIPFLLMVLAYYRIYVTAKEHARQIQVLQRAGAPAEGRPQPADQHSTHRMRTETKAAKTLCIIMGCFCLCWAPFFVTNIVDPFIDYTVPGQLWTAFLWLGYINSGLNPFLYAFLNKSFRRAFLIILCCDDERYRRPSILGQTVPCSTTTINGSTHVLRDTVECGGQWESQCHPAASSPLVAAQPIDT
# How it was run: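 Guinea pig striatal membranes; radioligand competitive displacement, filtration and scintillation counting after 1 h. Primary screen in duplicate at 25 uM; actives then tested in concentration series; loss of binding signal fitted relative to DMSO.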
# [14] = molecular target: rat Adrenergic, Alpha 1A Receptor (Adra1A), Adra1a (gene 29412) (UniProt P43140); experiment: NVS_GPCR_rAdra1A: NovaScreen (NVS) G Protein-Coupled Receptor Assay for rat Adrenergic, Alpha 1A Receptor (Adra1A) (AID 2283296)
# Chain of rat Adrenergic, Alpha 1A Receptor (Adra1A), Adra1a (gene 29412) (P43140 whole entry, looked up): as the sequence (P43140 whole entry, looked up) above
# How it was run: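 Rat cortical membranes pretreated with chlorethyl clonidine; competitive radioligand displacement, 1 h. Filter-based scintillation counting. Primary screen in duplicate at 25 uM, actives followed in concentration series.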
# [15] = tested on: rat Adrenergic, Alpha 1B Receptor (Adra1B), gene 24173; experiment: NVS_GPCR_rAdra1B: NovaScreen (NVS) G Protein-Coupled Receptor Assay for rat Adrenergic, Alpha 1B Receptor (Adra1B) (AID 2283297)
# How it was run: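 Rat liver membranes, radioligand displacement with filter-based scintillation detection, 1 h incubation. Primary screen in duplicate at 25 uM; actives retested in concentration series; activity relative to DMSO.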
# [16] = molecular target: rat Adrenergic Receptor, Beta (Adrb), Non-selective Binding, Adrb1 (gene 24925) (UniProt P18090); experiment: NVS_GPCR_rAdrb_NonSelective: NovaScreen (NVS) G Protein-Coupled Receptor Assay for rat Adrenergic Receptor, Beta (Adrb), Non-selective Binding (AID 2283298)
# How it was run: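 Non-selective beta-adrenergic radioligand binding in rat cortical membranes, 1 h incubation, filter-based scintillation read-out. Primary screen 25 uM in duplicate; hits retested in concentration-response up to 50 uM, DMSO baseline.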
# [17] = molecular target: human Vasopressin 1A Receptor (V1A), AVPR1A (gene 552) (UniProt P37288); experiment: NVS_GPCR_hV1A: NovaScreen (NVS) G Protein-Coupled Receptor Assay for human Vasopressin 1A Receptor (V1A) (AID 2283284)
# Chain of human Vasopressin 1A Receptor (V1A), AVPR1A (gene 552) (P37288 whole entry, looked up): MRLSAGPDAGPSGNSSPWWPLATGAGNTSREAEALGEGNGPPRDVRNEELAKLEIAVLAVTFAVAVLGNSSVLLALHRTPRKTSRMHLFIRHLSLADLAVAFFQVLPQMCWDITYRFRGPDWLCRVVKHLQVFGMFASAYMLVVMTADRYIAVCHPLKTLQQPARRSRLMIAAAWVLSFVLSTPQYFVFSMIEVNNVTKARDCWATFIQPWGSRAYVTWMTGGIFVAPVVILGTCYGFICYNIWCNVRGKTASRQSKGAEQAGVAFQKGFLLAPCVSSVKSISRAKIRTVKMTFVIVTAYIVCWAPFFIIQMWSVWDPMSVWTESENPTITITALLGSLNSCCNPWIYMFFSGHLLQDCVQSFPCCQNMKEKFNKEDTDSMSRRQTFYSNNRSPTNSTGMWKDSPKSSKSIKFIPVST
# How it was run: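 Cell-free radioligand displacement on human platelet preparations, 1.5 h incubation, filter-based scintillation counting. Chemicals first tested in duplicate at 25 uM; actives then run in concentration-response up to 50 uM, loss of signal fitted against DMSO.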
smiles,measurement,setting,value
CCOC(=O)COc1ccc2c(c1)CC(NCC(O)c1cccc(Cl)c1)CC2 (stereo not given),AC50,[1],21.7 µM (active)
same,AC50,[2],13.2 µM (active)
same,AC50,[3],5.18 µM (active)
same,outcome,[4],inactive
Cc1c(-c2cccnc2)c2ccccc2n1CCCCC(=O)O,AC50,[5],5.82 µM (active)
CCC(C)(C)C(=O)O[C@H]1C[C@@H](C)C=C2C=C[C@H](C)[C@H](CC[C@@H]3C[C@@H](O)CC(=O)O3)[C@H]21,outcome,[6],inactive
same,outcome,[5],inactive
same,outcome,[3],inactive
same,outcome,[7],inactive
COc1ccc2sc(C(=O)Nc3nnn[nH]3)c(OC(C)C)c2c1,AC50,[5],0.187 µM (active)
CN(C)c1ccc(N=NS(=O)(=O)O)cc1,AC50,[1],0.656 µM (active)
same,AC50,[8],23.8 µM (active)
On1ccccc1=S,AC50,[1],8.14 µM (active)
same,AC50,[9],4.73 µM (active)
same,AC50,[10],16.2 µM (active)
same,outcome,[3],inactive
CCOc1cccc(-n2cc(C(=O)N3CCN(c4cc(C(=O)O)c5ccccc5c4)CC3)nc2-c2ccc(C)cc2)c1,AC50,[1],7.6 µM (active)
same,AC50,[6],9.02 µM (active)
same,AC50,[5],6.65 µM (active)
same,AC50,[11],0.00589 µM (active)
same,AC50,[3],23.8 µM (active)
O=C(O)c1cccc(N(Cc2cccnc2)c2ccc(OC(F)F)c(OC(F)F)c2)c1,outcome,[1],inactive
O=C(O)CC(O)C(=O)O (stereo not given),outcome,[6],inactive
same,outcome,[9],inactive
same,outcome,[2],inactive
same,outcome,[3],inactive
same,outcome,[4],inactive
Cc1[nH]cnc1C[C@H]1CCc2c(C)c3ccccc3n2C1=O,outcome,[1],inactive
same,outcome,[10],inactive
same,AC50,[12],0.958 µM (active)
same,AC50,[2],0.116 µM (active)
same,AC50,[8],3.15 µM (active)
same,AC50,[3],6.29 µM (active)
same,AC50,[13],6.64 µM (active)
same,AC50,[4],4.63 µM (active)
same,AC50,[14],8.9 µM (active)
same,AC50,[15],11.9 µM (active)
same,AC50,[16],4.78 µM (active)
O=C(OC[C@H]1O[C@@H](OC(=O)c2cc(O)c(O)c(OC(=O)c3cc(O)c(O)c(O)c3)c2)[C@H](OC(=O)c2cc(O)c(O)c(OC(=O)c3cc(O)c(O)c(O)c3)c2)[C@@H](OC(=O)c2cc(O)c(O)c(OC(=O)c3cc(O)c(O)c(O)c3)c2)[C@@H]1OC(=O)c1cc(O)c(O)c(OC(=O)c2cc(O)c(O)c(O)c2)c1)c1cc(O)c(O)c(OC(=O)c2cc(O)c(O)c(O)c2)c1,outcome,[5],inactive
same,AC50,[11],12 µM (active)
CCCCCCc1ccc(O)cc1O,AC50,[5],5.72 µM (active)
CC1=CC(=O)CC(C)(C)C1,AC50,[17],18.5 µM (active)
Cc1ccc(O)cc1,AC50,[17],22.1 µM (active)
COc1ccc(/C=C/S(=O)(=O)NC(=O)c2ccc(C)cc2Cl)cc1,AC50,[11],22.7 µM (active)
CCCN(C1CCN(C(=O)C2CCNCC2)CC1)[C@@H]1CCc2ccc(OC)cc2C1,AC50,[10],8.67 µM (active)
O=c1[nH]c2ccc(S(=O)CCN3CCC(Cc4ccc(F)cc4)CC3)cc2o1 (stereo not given),outcome,[10],inactive
same,AC50,[14],3.25 µM (active)
COc1ccc(-n2nc(C(F)F)cc2-c2ccc(S(C)=O)cc2)cc1 (stereo not given),AC50,[12],11.5 µM (active)
Cc1ccc(N)cc1O,outcome,[12],inactive
CCN(C(=O)c1cc(C)cc(OC[C@H](C)Nc2ccncc2)c1)C(C)C,AC50,[14],7.54 µM (active)
